Data: article PMC5540273 (PLoS ONE, 2017)

What was measured:
Details in all cases: concentration: 1 μM, replicates: in singlicate; n = 1
TLK1 = test system: TLK1
TLK2 = test system: TLK2
TNIK = test system: TNIK
TNK1 = test system: TNK1
TNK2 = test system: TNK2
TNNI3K = test system: TNNI3K
TRKA = test system: T1, TRKA
T1 construct: gene NTRK1

TRKB = test system: TRKB
TRKC = test system: T2, TRKC
T2 construct: gene NTRK3

TRPM6 = test system: TRPM6
TSSK1B = test system: TSSK1B
TSSK3 = test system: TSSK3
TTK = test system: TTK
TXK = test system: TXK
[1] = test system: TYK2(JH1domain-catalytic)
[2] = test system: TYK2(JH2domain-pseudokinase)
TYRO3 = test system: TYRO3
ULK1 = test system: ULK1
ULK2 = test system: ULK2
ULK3 = test system: ULK3
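Further: KINOMEscan kinase panel screen.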

CC(C)c1ccc(O)cc1Nc1ccnc2ccc(C(F)(F)F)cc12 [GW482059]
%Inh (TLK1): 0%
%Inh (TLK2): 0%
%Inh (TNIK): 0%
%Inh (TNK1): 0%
%Inh (TNK2): 0%
%Inh (TNNI3K): 71%
%Inh (TRKA): 12%
%Inh (TRKB): 11%
%Inh (TRKC): 37%
%Inh (TRPM6): 1%
%Inh (TSSK1B): 0%
%Inh (TSSK3): 3%
%Inh (TTK): 2%
%Inh (TXK): 19%
%Inh [1]: 23%
%Inh [2]: 0%
%Inh (TYRO3): 0%
%Inh (ULK1): 20%
%Inh (ULK2): 0%
%Inh (ULK3): 8%

O=c1cc(N2CCOCC2)nc2n(Cc3ccccc3F)ccn12 [GSK2297428]
%Inh (TLK1): 0%
%Inh (TLK2): 0%
%Inh (TNIK): 0%
%Inh (TNK1): 0%
%Inh (TNK2): 4%
%Inh (TNNI3K): 0%
%Inh (TRKA): 0%
%Inh (TRKB): 0%
%Inh (TRKC): 0%
%Inh (TRPM6): 0%
%Inh (TSSK1B): 0%
%Inh (TSSK3): 13%
%Inh (TTK): 0%
%Inh (TXK): 0%
%Inh [1]: 0%
%Inh [2]: 0%
%Inh (TYRO3): 0%
%Inh (ULK1): 0%
%Inh (ULK2): 0%
%Inh (ULK3): 0%

COC(=O)C(Cc1ccccc1)NC(=O)NC1CCN(c2ccnc(Nc3ccc(F)cc3)n2)C1 (centres unmarked) [GSK1379714]
%Inh (TLK1): 10%
%Inh (TLK2): 0%
%Inh (TNIK): 6%
%Inh (TNK1): 0%
%Inh (TNK2): 4%
%Inh (TNNI3K): 0%
%Inh (TRKA): 98.2%
%Inh (TRKB): 23%
%Inh (TRKC): 25%
%Inh (TRPM6): 0%
%Inh (TSSK1B): 0%
%Inh (TSSK3): 21%
%Inh (TTK): 0%
%Inh (TXK): 0%
%Inh [1]: 33%
%Inh [2]: 19%
%Inh (TYRO3): 0%
%Inh (ULK1): 0%
%Inh (ULK2): 0%
%Inh (ULK3): 0%

Cc1ccccc1-c1cc(-c2c[nH]nc2-c2ccccn2)ccn1 [GW680061]
%Inh (TLK1): 0%
%Inh (TLK2): 0%
%Inh (TNIK): 8%
%Inh (TNK1): 0%
%Inh (TNK2): 16%
%Inh (TNNI3K): 0%
%Inh (TRKA): 0%
%Inh (TRKB): 0%
%Inh (TRKC): 16%
%Inh (TRPM6): 0%
%Inh (TSSK1B): 1%
%Inh (TSSK3): 15%
%Inh (TTK): 6%
%Inh (TXK): 0%
%Inh [1]: 0%
%Inh [2]: 18%
%Inh (TYRO3): 35%
%Inh (ULK1): 0%
%Inh (ULK2): 0%
%Inh (ULK3): 13%

Cc1ccc(NC(=O)Nc2ccc(Cl)c(C(F)(F)F)c2)cc1-c1ccc(C(=O)Nc2ccncc2)cc1 [GSK1398470]
%Inh (TLK1): 20%
%Inh (TLK2): 8%
%Inh (TNIK): 9%
%Inh (TNK1): 20%
%Inh (TNK2): 10%
%Inh (TNNI3K): 64%
%Inh (TRKA): 11%
%Inh (TRKB): 0%
%Inh (TRKC): 0%
%Inh (TRPM6): 6%
%Inh (TSSK1B): 0%
%Inh (TSSK3): 9%
%Inh (TTK): 32%
%Inh (TXK): 0%
%Inh [1]: 0%
%Inh [2]: 0%
%Inh (TYRO3): 0%
%Inh (ULK1): 44%
%Inh (ULK2): 0%
%Inh (ULK3): 51%

O=C(Nc1n[nH]c2nc(-c3cccs3)c(Br)cc12)C1CCCC1 [SB-743341]
%Inh (TLK1): 0%
%Inh (TLK2): 0%
%Inh (TNIK): 0%
%Inh (TNK1): 0%
%Inh (TNK2): 0%
%Inh (TNNI3K): 0%
%Inh (TRKA): 16%
%Inh (TRKB): 22%
%Inh (TRKC): 9%
%Inh (TRPM6): 0%
%Inh (TSSK1B): 24%
%Inh (TSSK3): 0%
%Inh (TTK): 37%
%Inh (TXK): 7%
%Inh [1]: 0%
%Inh [2]: 7%
%Inh (TYRO3): 1%
%Inh (ULK1): 26%
%Inh (ULK2): 32%
%Inh (ULK3): 0%

COc1nccc(-c2c(-c3ccc(F)cc3)ncn2CCCN2CCOCC2)n1 [SB-282852]
%Inh (TLK1): 26%
%Inh (TLK2): 0%
%Inh (TNIK): 0%
%Inh (TNK1): 0%
%Inh (TNK2): 0%
%Inh (TNNI3K): 0%
%Inh (TRKA): 61%
%Inh (TRKB): 56%
%Inh (TRKC): 13%
%Inh (TRPM6): 0%
%Inh (TSSK1B): 0%
%Inh (TSSK3): 50%
%Inh (TTK): 0%
%Inh (TXK): 6%
%Inh [1]: 13%
%Inh [2]: 25%
%Inh (TYRO3): 0%
%Inh (ULK1): 0%
%Inh (ULK2): 33%
%Inh (ULK3): 12%

COc1cccc(C2=C(Nc3cc(Cl)c(O)c(Cl)c3)C(=O)NC2=O)c1 [SB-390767]
%Inh (TLK1): 0%
%Inh (TLK2): 0%
%Inh (TNIK): 0%
%Inh (TNK1): 23%
%Inh (TNK2): 26%
%Inh (TNNI3K): 13%
%Inh (TRKA): 0%
%Inh (TRKB): 0%
%Inh (TRKC): 0%
%Inh (TRPM6): 15%
%Inh (TSSK1B): 0%
%Inh (TSSK3): 16%
%Inh (TTK): 7%
%Inh (TXK): 15%
%Inh [1]: 28%
%Inh [2]: 39%
%Inh (TYRO3): 29%
%Inh (ULK1): 32%
%Inh (ULK2): 0%
%Inh (ULK3): 13%

O=C1NC(=O)C(c2ccc(Cl)cc2)=C1Nc1ccc(O)cc1 [SB-340867]
%Inh (TLK1): 10%
%Inh (TLK2): 0%
%Inh (TNIK): 0%
%Inh (TNK1): 46%
%Inh (TNK2): 0%
%Inh (TNNI3K): 0%
%Inh (TRKA): 0%
%Inh (TRKB): 5%
%Inh (TRKC): 0%
%Inh (TRPM6): 9%
%Inh (TSSK1B): 0%
%Inh (TSSK3): 0%
%Inh (TTK): 100%
%Inh (TXK): 18%
%Inh [1]: 0%
%Inh [2]: 0%
%Inh (TYRO3): 0%
%Inh (ULK1): 0%
%Inh (ULK2): 0%
%Inh (ULK3): 10%

COc1ccc(Nc2nccc(N3CCC(NC(=O)C(C)c4ccc(Cl)cc4)CC3)n2)cc1 (centres unmarked) [GSK1379812]
%Inh (TLK1): 7%
%Inh (TLK2): 0%
%Inh (TNIK): 0%
%Inh (TNK1): 0%
%Inh (TNK2): 8%
%Inh (TNNI3K): 2%
%Inh (TRKA): 49%
%Inh (TRKB): 0%
%Inh (TRKC): 0%
%Inh (TRPM6): 0%
%Inh (TSSK1B): 0%
%Inh (TSSK3): 53%
%Inh (TTK): 0%
%Inh (TXK): 0%
%Inh [1]: 0%
%Inh [2]: 0%
%Inh (TYRO3): 0%
%Inh (ULK1): 0%
%Inh (ULK2): 0%
%Inh (ULK3): 0%
